Results from PubChem BioAssay.
Several values for one entry are separate records, joined by “and”; a condition that tells them apart may be missing. Equal entries are not always repeated. Activity calls are given as the source filed them.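 Rule for the calls, unless noted: active = z-score of at least 1.8 in each of two replicates, scored against plate mean and spread of sample wells; inactive = the rest.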

system: not listed separately; assay: sensitizers of A549 cells to miR-34 induction, primary screen, imaging, A549 dox-inducible miR-34, nuclei and caspase counts (AID 1347080); conditions: A549 miR-34 inducible, Hoechst nuclei count, 48 h; measured here: relative caspase fold change +Dox/-Dox

Structure (SMILES)	fold change
CN1C[C@H](CNC(=O)OCc2ccccc2)C[C@@H]2c3cccc4c3c(cn4C)C[C@H]21	1.05 and 1.44 and 0.756
COc1ccc2c(c1OC)C(=O)O[C@H]2[C@@H]1c2cc3c(cc2CCN1C)OCO3	1.1
CN(C)C(=S)SSC(=S)N(C)C	4.9
COP(=S)(OC)Oc1ccc(Sc2ccc(OP(=S)(OC)OC)cc2)cc1	1.68
c1ccc2c(c1)Sc1ccccc1N2CC1CN2CCC1CC2 (stereo unspecified)	0.648

same assay, conditions: A549 miR-34 inducible, Hoechst nuclei count, 48 h; measured here: total cells with miR-34 induction; stronger effect = lower value

Structure (SMILES)	cell count
CN1C[C@H](CNC(=O)OCc2ccccc2)C[C@@H]2c3cccc4c3c(cn4C)C[C@H]21	1820 and 6760 and 7430
COc1ccc2c(c1OC)C(=O)O[C@H]2[C@@H]1c2cc3c(cc2CCN1C)OCO3	10700
CN(C)C(=S)SSC(=S)N(C)C	7410
COP(=S)(OC)Oc1ccc(Sc2ccc(OP(=S)(OC)OC)cc2)cc1	9320
c1ccc2c(c1)Sc1ccccc1N2CC1CN2CCC1CC2 (stereo unspecified)	6390

same assay, conditions: A549 miR-34 inducible, Hoechst nuclei count, 48 h; measured here: total cells without miR-34 induction

Structure (SMILES)	cell count
CN1C[C@H](CNC(=O)OCc2ccccc2)C[C@@H]2c3cccc4c3c(cn4C)C[C@H]21	2580 and 7810 and 7670
COc1ccc2c(c1OC)C(=O)O[C@H]2[C@@H]1c2cc3c(cc2CCN1C)OCO3	10900
CN(C)C(=S)SSC(=S)N(C)C	10600
COP(=S)(OC)Oc1ccc(Sc2ccc(OP(=S)(OC)OC)cc2)cc1	11100
c1ccc2c(c1)Sc1ccccc1N2CC1CN2CCC1CC2 (stereo unspecified)	7490

molecular target: Mitogen-activated protein kinase 7 (Homo sapiens) (UniProt Q13164); assay: ERK5 transactivation activators in reporter cells, primary screen, cell-based, HTS (AID 1508626;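 active = luciferase signal above three times the same-plate solvent-only control wells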;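 note: luciferase driven by Gal4-ERK5 fusion binding five Gal4 sites before minimal TATA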); conditions: HeLa Gal4-ERK5 transactivation, 18 h, at 5 µM, stronger effect = higher value
Sequence (Q13164 whole entry, looked up, the tested form may be a part): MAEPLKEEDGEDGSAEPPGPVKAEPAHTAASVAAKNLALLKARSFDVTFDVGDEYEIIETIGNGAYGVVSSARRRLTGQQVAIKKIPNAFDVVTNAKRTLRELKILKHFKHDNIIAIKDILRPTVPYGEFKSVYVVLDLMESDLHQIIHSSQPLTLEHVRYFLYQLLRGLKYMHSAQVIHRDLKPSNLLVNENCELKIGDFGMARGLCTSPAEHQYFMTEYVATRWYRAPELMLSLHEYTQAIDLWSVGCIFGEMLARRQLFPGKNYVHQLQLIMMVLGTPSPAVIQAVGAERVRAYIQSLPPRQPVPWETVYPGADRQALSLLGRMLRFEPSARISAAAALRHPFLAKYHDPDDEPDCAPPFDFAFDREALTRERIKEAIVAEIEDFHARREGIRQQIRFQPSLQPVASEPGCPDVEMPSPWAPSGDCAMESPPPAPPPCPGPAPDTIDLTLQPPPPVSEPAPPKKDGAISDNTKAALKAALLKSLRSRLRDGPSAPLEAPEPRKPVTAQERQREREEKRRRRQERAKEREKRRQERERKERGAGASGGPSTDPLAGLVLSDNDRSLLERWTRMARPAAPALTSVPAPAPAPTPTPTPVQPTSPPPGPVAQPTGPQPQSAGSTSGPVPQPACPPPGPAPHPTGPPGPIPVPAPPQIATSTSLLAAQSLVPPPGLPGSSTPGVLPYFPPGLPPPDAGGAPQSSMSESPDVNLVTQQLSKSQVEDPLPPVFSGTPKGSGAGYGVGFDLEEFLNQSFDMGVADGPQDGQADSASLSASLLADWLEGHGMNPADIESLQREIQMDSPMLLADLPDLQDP

Structure (SMILES)	luciferase signal
CN1C[C@H](CNC(=O)OCc2ccccc2)C[C@@H]2c3cccc4c3c(cn4C)C[C@H]21	40 AU (inactive)
CN(C)C(=S)SSC(=S)N(C)C	64 AU (inactive)
COP(=S)(OC)Oc1ccc(Sc2ccc(OP(=S)(OC)OC)cc2)cc1	80 AU (inactive)

system: not listed separately; assay: viability rescue of complex I mutant cybrids, primary screen, cell-based, galactose medium, ATP luminescence (AID 1645843); conditions: complex I mutant cybrid cells, 72 h, stronger effect = higher value;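 note: positive z means more ATP and so rescue of galactose-driven cybrid death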

Structure (SMILES)	z-score
CN1C[C@H](CNC(=O)OCc2ccccc2)C[C@@H]2c3cccc4c3c(cn4C)C[C@H]21	-1.27 (inactive) and -0.62 (inactive)
COc1ccc2c(c1OC)C(=O)O[C@H]2[C@@H]1c2cc3c(cc2CCN1C)OCO3	0.055 (inactive)
c1ccc2c(c1)Sc1ccccc1N2CC1CN2CCC1CC2 (stereo unspecified)	-2.58 (inactive)
